Measurements: PubChem BioAssay
Values joined by “and” are separate entries in the source; they are usually repeats but may differ in a detail not shown here. Equal values may be shown once. Records with an inconclusive call do not appear. For part of these data: Potency and affinity values are given separately. Active and inactive are the calls of the source. Unless noted, how the calls were made is not given here.

How the values were obtained:
[1] = blockers of polyQ-driven CASP3 activation – cell-based (AID 1583); conditions: polyglutamine-induced caspase-3 activation, cell assay; stronger effect = higher value;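 tested at 10 µM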
[2] = restoration of touch response, mutant HTT neurons – whole organism, C. elegans mechanosensory neurons, N-terminal huntingtin (AID 1599); conditions: C. elegans polyQ-huntingtin mechanosensory neurons, stronger effect = higher value
[3] = glutamate transport activators, MN-1 cells, MN-1 cell line (AID 1612); conditions: MN-1 motor neuron cells, stronger effect = higher value;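 further: tested at 1 µM final; 0% = mean of DMSO vehicle wells on each plate; positive means more glutamate uptake than control and negative means less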
[4] = GFP-Q80 aggregate reduction, neuronal-like cells, cell-based, NGF-treated PC12, GFPQ80 (AID 1614); conditions: PC12 NGF-treated GFP-polyQ80 inclusion reduction;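 further: lower means fewer inclusions and 0 means no inclusions at all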
[5] = 75Q-TubH aggregate inhibition, S. cerevisiae, yeast (AID 1616); conditions: S. cerevisiae 75Q-TubH polyglutamine aggregation suppression; stronger effect = higher value
[6] = compounds altering circadian rhythm period length – cell-based, LOPAC library, luminescence reporter (AID 2774); conditions: circadian reporter cells, at 7 µM, actives lie on both sides;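 further: values are relative to mean of DMSO wells on each plate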
[7] = tested on: Hepatitis C virus NS3 helicase; experiment: blockers of NS3h binding to ssDNA – biochemical, fluorescence polarization, LOPAC1280 library, primary screen (AID 687035; in the data active means inhibition above about 37%); conditions: Purified HCV NS3 helicase, Cy5-dT15 ssDNA binding fluorescence polarization; stronger effect = higher value; concentration not given here
[8] = compounds altering Cy5-DNA-NS3h complex signal – biochemical, LOPAC1280, artefact control for HCV NS3 helicase inhibitor project (AID 687037); conditions: Cy5-DNA-NS3h complex fluorescence interference counterscreen
[9] = tested on: Aerobactin synthetase IucA (Klebsiella pneumoniae, hypervirulent); experiment: biochemical IucA inhibition screen of LOPAC library by absorbance (AID 1346212); conditions: IucA enzyme assay, absorbance (OD) readout; stronger effect = lower value;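 tested at 8 µM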;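 further: 100% = no compound wells and 0% = no enzyme wells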
[10] = blockers of cellular phospholipid synthesis – cell-based, LOPAC library, screen 4, primary screen (AID 1347384); conditions: animal cells, phospholipid biosynthesis inhibition screen; at 10 µM
[11] = compounds altering viability of human ES cells (AID 493140); conditions: human embryonic stem cell survival screen; stronger effect = higher value;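 further: cells exposed to compounds for four days before counting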
[12] = molecular target: ATP-dependent translocase ABCB1 (Homo sapiens) (UniProt P08183); experiment: P-glycoprotein substrate transport blockade – cell-based (AID 377; in the data active means fluorescence slope change above about 50%); conditions: MDR1-expressing cells, fluorescent substrate accumulation slope; stronger effect = higher value; concentration not given here
Sequence of ATP-dependent translocase ABCB1 (Homo sapiens) (P08183 whole entry, looked up): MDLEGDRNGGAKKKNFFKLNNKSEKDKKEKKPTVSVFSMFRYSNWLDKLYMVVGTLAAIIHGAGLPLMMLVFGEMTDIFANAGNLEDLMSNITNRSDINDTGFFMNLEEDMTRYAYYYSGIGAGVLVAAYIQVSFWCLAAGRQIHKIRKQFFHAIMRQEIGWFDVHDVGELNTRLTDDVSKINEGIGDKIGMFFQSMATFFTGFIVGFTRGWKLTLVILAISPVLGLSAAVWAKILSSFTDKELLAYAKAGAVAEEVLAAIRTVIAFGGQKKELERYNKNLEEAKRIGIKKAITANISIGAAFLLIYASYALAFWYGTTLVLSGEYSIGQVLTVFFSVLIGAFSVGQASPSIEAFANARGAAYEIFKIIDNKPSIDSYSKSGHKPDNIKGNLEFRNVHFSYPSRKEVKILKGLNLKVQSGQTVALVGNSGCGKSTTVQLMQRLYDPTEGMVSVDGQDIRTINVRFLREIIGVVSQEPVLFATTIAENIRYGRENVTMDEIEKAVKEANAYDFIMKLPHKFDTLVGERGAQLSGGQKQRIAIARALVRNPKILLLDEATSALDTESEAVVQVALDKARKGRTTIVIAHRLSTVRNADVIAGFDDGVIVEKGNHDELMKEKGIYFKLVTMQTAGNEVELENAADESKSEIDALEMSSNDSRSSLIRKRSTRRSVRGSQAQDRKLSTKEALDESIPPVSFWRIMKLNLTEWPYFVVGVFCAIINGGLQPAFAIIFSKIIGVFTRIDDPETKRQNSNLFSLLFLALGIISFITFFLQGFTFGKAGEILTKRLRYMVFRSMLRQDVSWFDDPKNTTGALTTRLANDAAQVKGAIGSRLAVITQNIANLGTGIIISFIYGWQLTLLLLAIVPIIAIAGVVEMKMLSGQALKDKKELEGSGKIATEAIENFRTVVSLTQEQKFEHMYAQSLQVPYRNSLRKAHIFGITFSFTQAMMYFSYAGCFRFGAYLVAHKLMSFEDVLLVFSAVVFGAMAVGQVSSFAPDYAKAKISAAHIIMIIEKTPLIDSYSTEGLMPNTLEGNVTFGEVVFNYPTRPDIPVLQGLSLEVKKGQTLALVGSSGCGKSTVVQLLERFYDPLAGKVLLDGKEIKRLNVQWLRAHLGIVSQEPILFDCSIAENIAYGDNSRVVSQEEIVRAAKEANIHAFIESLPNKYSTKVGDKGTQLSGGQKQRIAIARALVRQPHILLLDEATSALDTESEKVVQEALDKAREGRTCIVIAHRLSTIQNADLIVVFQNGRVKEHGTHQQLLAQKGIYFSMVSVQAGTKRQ

[13] = modulation of C. elegans fzo-1 (AID 1259413);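 further: fzo-1 mutant C. elegans worms in liquid wells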; conditions: C. elegans fzo-1 modulator screen, mean read-out; stronger effect = higher value
F380Y = experiment: BK channel mutant inhibitors and activators – cell-based, U2OS BacMam, thallium flux, beta subunits, selectivity assay, profiling panel (AID 1259406;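 active means thallium flux through the channel raised or lowered by more than 3 SD from vehicle-only wells, actives on both sides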;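 further: initial slope of Thallos dye fluorescence rise after thallium is added; log ratio against the mean of 0.3% DMSO vehicle wells on the same plate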); conditions: U2OS BacMam BK variants, at 30 µM
F380Y/beta1 = experiment: as above; conditions: U2OS BacMam BK variants, at 30 µM
F380Y/beta2Delta = experiment: as above; conditions: U2OS BacMam BK variants, at 30 µM
R275C = experiment: as above; conditions: U2OS BacMam BK variants, at 30 µM
R275C/beta1 = experiment: as above; conditions: U2OS BacMam BK variants, at 30 µM
R275C/beta2Delta = experiment: as above; conditions: U2OS BacMam BK variants, at 30 µM
R275C/Slo1WT/beta2 = experiment: as above; conditions: U2OS BacMam BK variants, at 30 µM

| SMILES | inhibition [1] [%] | rescue above control [2] | glutamate uptake change [3] [%] | inclusion score [4] | aggregation suppression score [5] | period change [6] | inhibition [7] | fluorescence ratio (interference) [8] | remaining activity [9] | outcome [10] | survival [11] | fluorescence slope change [12] | mean signal [13] | log fold change Tl+ flux (F380Y) | log fold change Tl+ flux (F380Y/beta1) | log fold change Tl+ flux (F380Y/beta2Delta) | log fold change Tl+ flux (R275C) | log fold change Tl+ flux (R275C/beta1) | log fold change Tl+ flux (R275C/beta2Delta) | log fold change Tl+ flux (R275C/Slo1WT/beta2) |
| --- | --- | --- | --- | --- | --- | --- | --- | --- | --- | --- | --- | --- | --- | --- | --- | --- | --- | --- | --- | --- |
| CC(C)(C)NCC(O)c1ccccc1Cl (stereo not given) | 4.55 | -6.12 | 2.34 | 2 | 1.28 | -0.125 h (inactive) | -4% (inactive) | 1 (inactive) | 113% (inactive) | inactive | – | – | – | – | – | – | – | – | – | – |
| Cc1ncc(CNC(=O)N(CCCl)N=O)c(N)n1 | – | – | – | – | – | -0.065 h (inactive) | 2% (inactive) | 1 (inactive) | 113% (inactive) | inactive | – | – | – | – | – | – | – | – | – | – |
| COc1ccc(OC)c(C(O)C(C)N)c1 (stereo not given) | – | – | – | – | – | 0.08 h (inactive) | -2% (inactive) | 1 (inactive) | 112% (inactive) | inactive | 3.58 (inactive) | – | – | – | – | – | – | – | – | – |
| CC(NC(C)(C)C)C(=O)c1cccc(Cl)c1 (stereo not given) | – | – | – | – | – | 0.18 h (inactive) | -1% (inactive) | 1 (inactive) | 118% (inactive) | inactive | 16.8 (inactive) | 106% (active) | 264 (inactive) | 0.0198 (inactive) and -0.0218 (inactive) | -0.0211 (inactive) and 0.0228 (inactive) | -0.0525 (inactive) and 0.0137 (inactive) | -0.059 (inactive) and 0.00561 (inactive) | -0.0389 (inactive) and 0.036 (inactive) | -0.014 (inactive) and 0.0171 (inactive) | -0.0516 (inactive) and 0.0164 (inactive) |
| COC(=O)C1=CCCN(C)C1 | 15.1 | 4.32 | 13.8 | 2 | 1.35 | -0.175 h (inactive) | 0% (inactive) | 1 (inactive) | 111% (inactive) | inactive | 7.67 (inactive) | – | – | – | – | – | – | – | – | – |
| O=c1[nH]oc2c1CCNC2 | 9.73 | -2.56 | 5.07 | 2 | 1.43 | 0.075 h (inactive) | -5% (inactive) | 1 (inactive) | 100% (inactive) | inactive | 19.5 (inactive) | – | – | – | – | – | – | – | – | – |
| Clc1ccc(COC(Cn2ccnc2)c2ccc(Cl)cc2Cl)cc1 (stereo not given) | 55.1 | – | 16.9 | – | 0.0462 | – | – | – | – | – | 50.1 (inactive) | 66.2% (active) | 173 (inactive) | -0.0888 (inactive) | -0.0732 (inactive) | -0.182 (active) | -0.00134 (inactive) | 0.0779 (inactive) | 0.0329 (inactive) | -0.0527 (inactive) |
| O=c1[nH]c2ccccc2n1CCCN1CCC(n2c(=O)[nH]c3cc(Cl)ccc32)CC1 | – | – | – | – | – | -0.195 h (inactive) | -3% (inactive) | 1 (inactive) | 105% (inactive) | inactive | 7.33 (inactive) | – | – | – | – | – | – | – | – | – |
| N[C@@H](Cc1ccc(N(CCCl)CCCl)cc1)C(=O)O | 9.42 | -0.78 | 15.9 | – | 1.07 | – | – | – | 104% (inactive) | – | – | 94.7% (active) | – | – | – | – | – | – | – | – |
| CC(CCc1ccccc1)NC(C)C(O)c1ccc(O)cc1 (stereo not given) | 5.61 | 1.38 | -2.97 | 2 | 1.46 | 0.06 h (inactive) | -5% (inactive) | 0.9 (inactive) | 104% (inactive) | inactive | – | – | – | – | – | – | – | – | – | – |
| CC(C)N(CCC(C(N)=O)(c1ccccc1)c1ccccn1)C(C)C (stereo not given) | -16.9 | -8.3 | 24.3 | 2 | 1.38 | 0.265 hour (inactive) and -0.11 hour (inactive) | 0% (inactive) and -1% (inactive) | 1 (inactive) | 98.9% (inactive) and 93.2% (inactive) | inactive | 11.6 (inactive) | 52.1% (active) | 254 (inactive) | -0.0248 (inactive) | 0.0372 (inactive) | 0.00612 (inactive) | 0.00817 (inactive) | -0.022 (inactive) | -0.0143 (inactive) | 0.00641 (inactive) |
| NCCc1ccc(O)cc1 | -15.4 | -11.7 | -2.56 | 2 | 1.19 | 0.035 h (inactive) | -3% (inactive) | 1 (inactive) | 98.4% (inactive) | inactive | – | – | – | – | – | – | – | – | – | – |
| CC(Cc1ccc(O)cc1)NCC(O)c1cc(O)cc(O)c1 (stereo not given) | 7.8 | 3.16 | 0.39 | 2 | 1.23 | 0.005 h (inactive) | -3% (inactive) | 1 (inactive) | 91.6% (inactive) | inactive | 36.6 (inactive) | 108% (active) | – | – | – | – | – | – | – | – |
| COc1ccc(C(CN(C)C)C2(O)CCCCC2)cc1 (stereo not given) | – | – | – | – | – | – | -1% (inactive) | 1.1 (inactive) | – | inactive | – | – | 261 (inactive) | 0.00861 (inactive) | -0.0404 (inactive) | -0.0103 (inactive) | -0.109 (inactive) | 0.0103 (inactive) | -0.0272 (inactive) | 0.0327 (inactive) |
| CC[n+]1c(-c2ccccc2)c2cc(N)ccc2c2ccc(N)cc21 | 24.8 | 0 | 5.78 | – | 0.0827 | – | – | – | – | – | – | – | – | – | – | – | – | – | – | – |
